The assay concerns the target AMP-activated protein kinase, AMPK (Homo sapiens) (UniProt P54646+O43741+P54619+Q9UGJ0+Q9Y478+Q13131+Q9UGI9). The assay is described as follows: AMP-dependent Kinase enzyme assay. An in vitro enzyme assay that detects ADP turnover that is directly proportional to AMPK activity. This uses naive AMPK that is activated during the assay with MK-8722. The assay is classed as functional. The settings on record: 30 µM. The arrangement: scale not given: direction of the effect not stated beside the values.
With `CN(CCCOc1ccccc1Cl)C(=O)CN1CCCCCC1=O`, the Percent Effect was 9.36%. Turning to `O=C1CN(Cc2cn(C3CCN(C4CSCCSC4)CC3)nn2)CCN1`, the Percent Effect was -9.53%. With `CCc1nc(N)nc(NCCC(=O)N2CCCC2)c1C` the figure was 4.47%. With `Cc1nc(CN2CCCCC2Cn2cccn2)nc2ccccc12` (stereo not given) the figure was 0.0601%.

For `O=C(COc1cccc(Cl)c1)N1CCOCC(O)(CN2CCCC2)C1` (stereo not given), the Percent Effect was determined as 6.36%. Regarding `COCCC(=O)N1CCC(c2nnc(-c3ccsc3)o2)CC1`, the Percent Effect stood at 2.43%. The same measure for `COCCN1C[C@H]2CC[C@@H]1CN(C(=O)CCc1n[nH]c(C)c1C)C2`: -0.161%; for `NC1CCc2nc(-c3cccnc3)nc(Nc3ccc(F)cc3)c2C1` (stereo not given): 27.2%; for `Cc1nccn1CCN1C(=O)CC2(CCCC2)CC1=O`: 8.33%.

On to `Cc1nc(C)c(C(=O)N2CCCc3c(F)cccc32)o1`, for which the Percent Effect is -0.713%. For `Cc1ccncc1CN1CCOCC1c1[nH]ncc1C` (stereo not given), the Percent Effect worked out at 17%. As to `CO[C@H]1CN(Cc2c(C)ccc3ncccc23)CC[C@H]1N`, the Percent Effect came to 1.31%.

For the compound `CCN(CC)C(=O)N1CCOCC1c1c(C)nn(C)c1C` (stereo not given), the Percent Effect was determined as 2.79%. The same measure for `CN(C)C(=O)CN1CCN(c2cc(N3CCCC3CO)ncn2)CC1` (stereo not given): -0.698%. The same measure for `CCC(CN1CCCC1)n1cncc1-c1cnn(-c2ccccc2)c1` (stereo not given): 20%; for `FC(F)(F)c1csc(N2CCN(Cc3ccccn3)CC2)n1`: 7.24%. Regarding `CCC(C)(CC(=O)OC)NCc1noc(C)n1` (stereo not given), the Percent Effect amounted to 1.21%.

With `CCc1nnc(C(C)N2CCC(NC(=O)C3CCCCC3)CC2)o1` (stereo not given), the Percent Effect was 2.87%. Take `CC(C)O[C@H]1CN(C(=O)CCN2CCCCO2)C[C@@H]1O`: the Percent Effect was -7.14%.

With `COC[C@]1(O)CCN(c2cc(C3CC3)ncn2)CC1(C)C`, the Percent Effect was 10.6%.

For the compound `Cc1ncc2c(n1)CN(Cc1nc(-c3ccco3)oc1C)CC2`, the Percent Effect was -38.3%. The same measure for `COc1cc(N2CCN(Cc3ccsc3)C(CCO)C2)nc(N)n1` (stereo not given): -5.18%; for `Cn1ncnc1NCc1ccc(F)cc1`: -10.9%; for `CN1CCOC(CNCC(=O)NCCC2=CCCCC2)C1` (stereo not given): -9.7%. Consider `CN(CCc1ccccc1)Cc1c(C2CCNCC2)[nH]c2ncccc12`, for which the Percent Effect turned out to be 7.86%.

Consider `COc1ccccc1OCc1nc2cc3c(cc2c(=O)o1)OCCCO3`, for which the Percent Effect was -8.93%.

As for `COc1ccc2c(c1)CCCC2CC(=O)O` (stereo not given), the Percent Effect is -8.39%. With `CCN(CC)S(=O)(=O)NCC1COc2ccccc2O1` (stereo not given) the figure was 8.6%; with `CC(C)Cn1ncc(C(=O)O)c1C1CC1`, 5.05%.

`CC(=O)N1CCC(C(=O)N2CCC2c2nc(-c3ccc(C)s3)no2)CC1` (stereo not given): the Percent Effect stood at 7.15%. The same measure for `COC1CCN(c2ccc(F)cc2CN(C)CC(N)=O)CC1`: 5.84%; for `COc1cc(CN2CCC(COCc3ccccc3)CC2)cc(OC)c1`: 0.75%; for `CCN1CCC(CC(=O)NCCc2nc(O)cc(O)n2)CC1`: -0.635%. With `CN(C)c1cccc(C(=O)Nc2ccn(CCc3ccncc3)n2)c1` the figure was 12.1%.

For the compound `C1=C(CNC2CCc3ncnn3C2)COc2ccccc21` (stereo not given), the Percent Effect amounted to 10.9%. As to `N#Cc1cccc(N2CCC(CO)(CCc3ccccc3)CC2)n1`, the Percent Effect was found to be 3.06%. The same measure for `O=C(NCCS(=O)(=O)N1CCN(c2ncccn2)CC1)C1CC1`: 1.52%. With `Cc1ccc(OCc2occc2C(=O)N2CCCCC(N)C2)cc1` (stereo not given), the Percent Effect is 5.88%. Regarding `CN1CCC(N(Cc2ccncc2)C(=O)COCC2CCCCO2)CC1` (stereo not given), the Percent Effect is 1.82%. In the case of `CCc1ccccc1OCCN(C)C(=O)CN1CCCC1`, the Percent Effect is -130%.
